Sampled rows, rich in hits. Any-hit rate of the full collection: about 4.2%.
NLRP3 yeast inh: NALP3 inhibition in yeast; Yeast reconstituted NLRP3/ASC/caspase-1, beta-gal luminescence, 24 h; inhibition, % at 10 µM; actives 0.39% (n = 330,000);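 active = inhibition of 50% or more; inactive = inhibition below 50%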
NALP1 inh: NALP1 inhibition; S. cerevisiae NALP1/ASC/caspase-1 growth, X-gal OD620, 72 h; inhibition, % at 10 µM; actives 0.61% (n = 280,000); AID 2071; in the data active = inhibition mostly above about 24%, no sharp cut-off; inactive = mostly below about 32%
TIM10 inh: growth inhibitors of TIM10 yeast strain. inhibition, % at 10 µM. S. cerevisiae TIM10 strain growth, BacTiter-Glo luminescence, 24 h. actives 1.4% (n = 330,000);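 active = inhibition of 40% or more at the single tested concentration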;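 also: wild-type TIM10 isogenic control strain grown at permissive 25 °C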
tim23-1 inh: inhibits growth of tim23-1 mutant yeast; S. cerevisiae tim23-1 growth, BacTiter-Glo luminescence, 24 h; inhibition, % at 20 µM; actives 1.3% (n = 330,000); AID 463212;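 active = growth inhibition of the mutant yeast at or above 50%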;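 also: temperature-sensitive mutant grown at 25 °C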
tim10-1 inh: growth inhibitors of tim10-1 mutant yeast | S. cerevisiae tim10-1 ts strain growth, BacTiter-Glo, 24 h | inhibition, % at 20 µM | actives 2.2% (n = 330,000) | AID 463190;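 active = inhibition of at least 40%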;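 also: mutant grown at 25 °C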
V-ATPase pHluor: regulators of yeast V-ATPase proton transport. S. cerevisiae, pHLuorin cytosolic pH fluorescence. response, % at 10 µM. actives 0.37% (n = 350,000); in the data active = response mostly above about 7.3%, no sharp cut-off; inactive = mostly below about 5.4%; also: actives read high
tim10-1 conf: tim10-1 yeast growth inhibition, confirmed | S. cerevisiae tim10-1 ts strain growth, BacTiter-Glo, 24 h | inhibition, % at 20 µM | AID 463213 | shares compounds with tim10-1 inh | actives 56% (n = 7,400);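 active = inhibition of yeast growth at or above a set limit in either of two repeat tests at 20 µM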;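 also: tim10-1 mutant grown at permissive 25 °C to find synthetic lethal compounds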
tim10 confirm: TIM10 yeast growth inhibition, confirmed | shares compounds with TIM10 inh | S. cerevisiae tim10 strain growth, BacTiter-Glo luminescence, 24 h | inhibition, % at 10 µM | actives 63% (n = 4,600) | AID 463215;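 active = inhibition of yeast growth at or above a set limit in either of two replicates at 10 µM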; also: this counterscreen used the strain with wild-type TIM10
Each line names hits and unclear results; the compound was inactive in the other large screens (follow-up assays come after a bar, where shown).

COc1ccccc1NS(=O)(=O)c1cc(NC(=O)CCc2nc3ccccc3c(=O)[nH]2)ccc1C	none (no result: NALP1 inh)
CSc1ccc(S(=O)(=O)NCc2ccc(Cl)cc2Cl)cc1	TIM10 inh 45.9, tim10-1 inh 46.9 | tim10-1 conf 39.1 | tim10 confirm 39.5
Cc1occc1C(=O)Nc1nnc(-c2cccs2)s1	none
CN(C)c1nc(-c2ccccn2)nnc1-c1ccccc1	tim10-1 inh 40.1 | tim10-1 conf inactive
CCOC(=O)c1cc2cc([N+](=O)[O-])ccc2oc1=O	none
Fc1cccc(-c2n[nH]c(=S)n2-c2ccccc2)c1	none
Fc1cccc(F)c1/C=C/c1ccc2ccccc2n1	none
COc1ccc(OC)c2c1C(=O)C(Cl)=C(Cl)C2=O	NALP1 inh 38.7, TIM10 inh 96.4, tim10-1 inh 91.1 | tim10-1 conf 93.7 | tim10 confirm 99.3
CC(C)(C)Nc1nc(SCC(=O)Nc2ccccc2)nc(N2CCOCC2)n1	tim10-1 inh 46 | tim10-1 conf inactive
O=C(NC(=S)Nc1ccccc1N1CCCCC1)c1ccccc1	TIM10 inh 59.9, tim10-1 inh 47.9 | tim10-1 conf 44.5 | tim10 confirm 47.0
COc1ccc(C(=O)NCCc2cccc(Cl)c2)cc1OC1CCN(C(C)=O)CC1	none
Cn1c(=O)n(Cc2ccccc2)c(=O)c2c1nc1n2CCCN1CCc1ccccc1	TIM10 inh 47.0, tim10-1 inh 43.5 | tim10-1 conf 40.9 | tim10 confirm 34.1
C/C(=N\O)c1ccc(Cl)cc1Cl	none
Cc1ccc(C(=O)/C=C/c2ccc(Br)cc2)o1	none
CCn1nnc2cc(C(=O)Nc3cccc(S(=O)(=O)N(C)C)c3)ccc21	none (no result: NALP1 inh)
Cc1c(C(=O)/C=C/c2cccs2)oc2ccc(F)cc12	tim10-1 inh 45 | tim10-1 conf 38
Cc1ccc(NC(=O)CNc2ccccc2N2CCCC2=O)cc1S(=O)(=O)N1CCCCC1	none (no result: NALP1 inh)
COc1cc(C(=O)/C=C/c2cccnc2)c([N+](=O)[O-])cc1OC	TIM10 inh 41, tim10-1 inh 42 (no result: NALP1 inh) | tim10-1 conf 39 | tim10 confirm 33
O=C(ON=C1CCN(S(=O)(=O)c2ccccc2)CC1)c1cccc(Cl)c1	TIM10 inh 47, tim10-1 inh 66 | tim10-1 conf 67 | tim10 confirm 55
Cn1nc(C(=O)NC2CCCCC2)c2c1-c1ccccc1SC2	none
O=S(=O)(Nc1ccc(-c2nc3cccnc3s2)cc1)c1cccs1	none (no result: NALP1 inh)
CCOC(=O)C1(S(=O)(=O)c2ccc(Cl)cc2)CCN(Cc2ccc(Cl)cc2)CC1	TIM10 inh 42, tim10-1 inh 48 | tim10-1 conf inactive | tim10 confirm 34
CC(C)(C)c1ccc(OC(=O)CN2C(=O)C3C4CCC(C4)C3C2=O)cc1 (centres undefined)	tim10-1 inh 42 | tim10-1 conf inactive
O=C(CCOc1ccccc1)Nc1ccnn1C1CCN(C(=O)CCC(F)(F)F)CC1	none
CCOc1ccc(-c2nnc(N(CC)C(=O)C3CCC3)s2)cc1	TIM10 inh 43.3, tim10-1 inh 42.8 | tim10-1 conf 31.0 | tim10 confirm 35.1
Cc1cc(C)c(C(=O)/C=C/c2cccc3ccccc23)c(=O)[nH]1	TIM10 inh 40.7, tim10-1 inh 43.3 | tim10-1 conf 38.3 | tim10 confirm inactive
COc1cccc(-c2sc3ccc(OC)cc3c2C#CC2(O)CCCCC2)c1	none (no result: NALP1 inh)
Cc1ccc(S(=O)(=O)NNC(=O)c2ccncc2)cc1	none
Cc1c(N2C(=O)CSC2c2ccco2)c(=O)n(-c2ccccc2)n1C (centres undefined)	none
CCN1CCN(S(=O)(=O)CC2(C)C3CCC2(C)C(=O)C3Br)CC1 (centres undefined)	none

Screening results: PubChem BioAssay, several laboratories
